High-throughput results (PubChem BioAssay)
An excerpt weighted towards active compounds, which were near 11% of everything screened.
NPR1 antag: Natriuretic polypeptide receptor (hNpr1) antagonism - Primary qHTS | Atrial natriuretic peptide receptor 1 (Homo sapiens), P16066 | HEK293 hNpr1 GloSensor cGMP, ANP-stimulated luminescence | Potency, µM (series often up to 46.3 µM), inactives show top-dose activity change, negative = inhibition, actives largely listed as inhibitors | 1.6% of 76,000 active; calls by dose curve; further: nearly all actives have a fitted effect of over 60% in size
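Compound pre-incubated 30 min at room temperature on GloSensor-loaded HEK293 cells stably carrying hNpr1 and the pGS-40F cGMP biosensor. Stimulation uses hNppA at 0.1 nM final; luminescence is taken at baseline and 20 min post-agonist.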
FLuc inh: Firefly luciferase inhibition profiling of diverse chemical library using quantitative high-throughput screening. Luciferin 4-monooxygenase (Photinus pyralis), P08659. 2.5% of 76,000 active. AID 1347043, 2019. Potency, µM (series often up to 115 µM), actives largely listed as inhibitors. purified P. pyralis luciferase, luminescence, biochemical; further: nearly all actives have a fitted effect of over 65% in size
Target sequence (P08659 whole entry, looked up): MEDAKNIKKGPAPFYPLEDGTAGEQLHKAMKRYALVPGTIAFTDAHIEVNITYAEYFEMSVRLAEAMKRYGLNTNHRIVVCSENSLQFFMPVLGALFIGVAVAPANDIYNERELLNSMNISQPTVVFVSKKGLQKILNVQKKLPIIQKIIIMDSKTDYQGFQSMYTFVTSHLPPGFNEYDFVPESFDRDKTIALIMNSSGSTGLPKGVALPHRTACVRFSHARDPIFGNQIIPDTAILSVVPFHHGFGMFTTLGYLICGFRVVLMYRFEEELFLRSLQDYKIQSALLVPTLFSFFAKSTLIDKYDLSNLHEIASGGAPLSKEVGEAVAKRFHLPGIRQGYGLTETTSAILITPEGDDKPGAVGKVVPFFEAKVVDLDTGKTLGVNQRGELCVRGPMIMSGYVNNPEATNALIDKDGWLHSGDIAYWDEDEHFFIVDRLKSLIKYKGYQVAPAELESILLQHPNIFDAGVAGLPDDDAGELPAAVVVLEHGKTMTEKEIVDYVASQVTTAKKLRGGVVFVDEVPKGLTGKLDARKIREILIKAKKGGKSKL
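Purified 10nM P. pyralis luciferase with 10uM D-luciferin and 10uM ATP in 50mM Tris acetate pH 7.5, 10mM Mg acetate, 0.01% Tween-20, 0.05% BSA. qHTS titration; luminescence read by CCD imager.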
NIH3T3 tox: Cytotoxic Profiling in NIH 3T3 Cell Line of Diverse Libraries Using Quantitative High-Throughput Screening | NIH 3T3 viability, CellTiter-Glo ATP luminescence, 48-72 h | Potency, µM (titrated, usually from 96.7 µM), without a hit: at the highest dose activity change, negative = cytotoxicity, usual class: inhibitors | 4.3% of 94,000 active | AID 1345082, 2018; further: nearly all actives have a fitted effect of over 55% in size
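Viability of NIH 3T3 cells after 48 or 72 hr compound treatment at 37 °C was assessed by CellTiter-Glo, with luminescence imaged following a 10 min room-temperature step.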
HEK293 tox: Cytotoxic Profiling in HEK 293 Cell Line of Diverse Libraries Using Quantitative High-Throughput Screening | HEK 293 viability, ATP luminescence (CellTiter-Glo), 48-72 h | Potency, µM (doses to about 115 µM), for the others: at the highest dose activity change, negative = cytotoxicity, actives largely listed as inhibitors | 6.6% of 94,000 active; further: nearly all actives have a fitted effect of over 60% in size
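Luminescence from cellular ATP, measured with CellTiter-Glo, indicates HEK 293 viability. Cells plated at 250 cells/well are treated with compound for 48 or 72 hr at 37 degree Celsius before reagent addition.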
* = called active by the depositor; i = inactive; ? = inconclusive; nt = no result shown; ! = not active in a repeat; [ ] = dose if it differs, or a comment. Unless noted, the call rests on the fitted dose curve; in most records, active means well fitted curve in the direction sought with a large enough effect; inconclusive means small, poorly fitted or top-dose-only effect, or another doubt; inactive means no such curve, though single readings can be large; an effect the other way counts as inactive or inconclusive. On the % scale 0 is the no-effect control and ±100 the full control effect; potency means the concentration at half of the fitted maximal effect.

SMILES	NPR1 antag	FLuc inh	NIH3T3 tox	HEK293 tox
O=c1c2nc(-c3cccnc3)ccc2ncn1-c1ccc(F)cc1F	0.1%[70.6 µM]	i	?	70.8µM*
CN(C)S(=O)(=O)N1CCC(CCc2nc(C3CCOCC3)no2)CC1	nt	nt	-30.2%	?
Cc1noc(C)c1-c1cc2cc(CO)oc2c(NC2CCN(C)CC2)n1	-21.9%[70.6 µM]	i	44.7µM*	?
CC(=O)N1CCN(c2ncccc2-c2cc(-c3ccccc3)nc3c(C)noc23)CC1	1.8%[70.6 µM]	i	?	-23.6%[172 µM]
Cc1ccccc1N(C)C1CN(Cc2ccccc2)C1	-7.6%[70.6 µM]	i	89.1µM*	?
Cn1cccc1CN1CCC2(C1)C(=O)N(c1ccccc1)c1ccccc12 (centres undefined)	nt	nt	-28.9%	?
CCC(C)NC(=O)c1cc(-c2cccc(F)c2)nc2c1cnn2C (centres undefined)	nt	nt	?	89.1µM*
Cn1ncc2c(C(=O)NCC3CCCCCC3)cc(-c3ccccc3F)nc21	nt	nt	?	31.6µM*
COc1ccc(-c2ccc(C(=O)NC3CCCC3)cc2)nn1	nt	nt	-16.8%[138 µM]	?
O=C(C1CCN([S+](=O)([O-])c2ccccc2)C1)N1CCC(c2nc3ncccc3[nH]2)CC1 (centres undefined)	nt	nt	-15.9%	-12.3%
O=C([C@@H]1C[C@H](Oc2cccnc2)CN1C(=O)NCCc1ccccc1)N1CCOCC1	-2.5%	i	?	-16.0%
COc1ccc(Cn2c(C3CCN(C(=O)c4ccc(F)c(F)c4)CC3)n[nH]c2=O)cc1	-6.8%	i	-7.4%	15.9%
CCOC(=O)[C@@H]1[C@@H](OC)C(=O)N(C)C12CCN(C(=O)OCC(C)C)CC2	nt	nt	?	-5.6%
O=C(NCc1cccs1)[C@@H]1C[C@@H](O)[C@H](O)[C@@H]2NC(=S)N(c3ccc(OC(F)(F)F)cc3)[C@@H]21	-5.3%	44.7µM*	?	?
CCCN(C)c1nccnc1OC1CCN(C(=O)CC)C1 (centres undefined)	3.7%	i	-19.2%	-5.1%
O=C(NCc1cccc(F)c1)C1CCCN(Cc2cccc(-c3cccs3)c2)C1 (centres undefined)	nt	nt	39.8µM*	?
Cc1cccc(N2Cc3c(ncnc3N3CCC(N4CCCCC4)CC3)N(C)CC2=O)c1	nt	nt	-29.4%	-0.5%
CC(C)c1noc(CC2CCN(C(=O)c3ccc(F)cc3Cl)CC2)n1	?	i	i	?
CCCN(CC1CC1)C(=O)CCC1CCCN(S(=O)(=O)c2ccc(C)cc2)C1 (centres undefined)	-22.2%	i	?	39.8µM*
CN1c2cc(C(=O)Nc3ccc(Br)cc3)ccc2C(=O)N2CCCCC21 (centres undefined)	-2.9%	31.6µM*	?	?
O=C(NC1CCCC1)c1cc(-c2cccc(C(F)(F)F)c2)c2nncn2n1	nt	nt	-16.5%	1.0%
CCC(=O)N1CCC2(CC1)c1[nH]c3ccccc3c1CCN2C	4.3%	i	i	3.1%
CN(C)CCNC(=O)c1nc(-c2ccc(N3CCN(C)CC3)cc2)cc2c1ccn2C	-0.9%[70.6 µM]	?	7.94µM*	?
CCn1ccc(C(=O)N2CCC3(CC2)CN(C2CCC2)CC3CO)n1 (centres undefined)	nt	nt	-6.4%	?
COc1ccc(-n2c(=O)c(C(=O)Nc3ccc(F)cc3)nc3cccnc32)cc1	nt	nt	-14.1%	0.6%
SMILES	NPR1 antag	FLuc inh	NIH3T3 tox	HEK293 tox
O=C(c1ccc(F)cc1)N1CCC2(CC1)CC(N(Cc1ccccc1)C1CC1)CCO2 (centres undefined)	-21.1%	i	?	?
Cc1ccc(S(=O)(=O)N2CCCN(C)c3ccccc32)cc1C	-8.2%	i	?	?
O=C1Nc2ccccc2CN(Cc2ccc(C(F)(F)F)cc2)C12CCNCC2	nt	nt	22.4µM*	28.2µM*
CCc1ccc(NC(=O)c2ccc3c(c2)N(CC)C2CCCCN2C3=O)cc1 (centres undefined)	-9.3%	?	?	25.1µM*
COc1ccc2nc3n(c2c1)[C@@H](CNCc1ccccc1)COC3	?	i	?	?
O=C(NCc1ccc(F)cc1)C1CCN(Cc2ccccc2-c2ccccc2F)CC1	nt	nt	31.6µM*	31.6µM*
Cc1nn(-c2ccccc2)c2c1C(C(C)C)N(C1CCCN(C(=O)C3CCCC3)C1)C2=O (centres undefined)	nt	nt	-18.6%	-10.2%
COc1ccc(C(=O)NCCNC(=O)c2ccc(-c3cccc(OC)c3)cc2)cc1	nt	nt	-22.6%	-2.8%
O=C(NCc1cccs1)C1CCCN(Cc2cccc(-c3ccsc3)c2)C1 (centres undefined)	nt	nt	?	39.8µM*
O=S(=O)(Cc1ccccc1)N1CC(n2cnnc2C2CCCO2)C1 (centres undefined)	nt	nt	-15.3%	-0.5%
COc1cc(F)ccc1-c1cc2c(ccn2Cc2ccncc2)c(N2CCOCC2)n1	-9.6%[70.6 µM]	i	?	79.4µM*
CC1(CNc2ccccc2)COc2ccc(C(=O)NCc3cccs3)cc2N1 (centres undefined)	-2.1%[70.6 µM]	i	?	100µM*
Cn1ccc(C(=O)N2CC(COc3ccccc3)C3(C2)CN(c2ccccc2)C3)n1 (centres undefined)	-1.3%[70.6 µM]	i	100µM*	?
O=C(NCc1ccccc1Cn1cccn1)c1ccc2cccc(F)c2n1	2.3%	i	?	?
COc1ccc(C(=O)N2CCC(Cc3nc(C(C)C)no3)CC2)cc1OC	?	i	-45.3%	?
Cn1ncc2c(C(=O)NC3CC3)cc(-c3cccnc3)nc21	nt	nt	39.8µM*!	63.1µM*!
CCn1c2c(c(=O)n1Cc1ccccc1)CCN(Cc1nccs1)C2	-1.1%[70.6 µM]	i	?	-1.4%[172 µM]
CC(=O)NC(CO)C(=O)N1CCc2onc(-c3cccc4ccccc34)c2C1 (centres undefined)	1.2%	i	-16.4%	-5.9%
O=C1NC[C@@H](CCC(=O)N2CCCCC2)N2C[C@@H](NC(=S)Nc3ccc(Cl)cc3)C[C@@H]12	2.0%	i	-19.3%	-5.8%
CC(=O)N(C)CCc1noc(C2CN(Cc3c(F)cccc3Cl)C2)n1	-0.8%	i	?	39.8µM*
O=C(c1ccsc1)N1CCc2c(nc3cc(-c4ccccc4Cl)[nH]n3c2=O)C1	-12.6%	35.5µM*	39.8µM*	-11.8%
CSc1ccc(-c2cccc(C(=O)NCC(=O)NCCc3ccc(F)cc3)c2)cc1	nt	nt	-29.4%	?
